aSyn UTR inh: MLPCN primary screen, SNCA 5' untranslated region; hit rate 0.82% among 300,000; inhibition, % (tested at 7.5 µM); AID 1813, 2009; alpha-synuclein 5'UTR reporter, inhibitor activity; in the data active = inhibition above about 60%;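 note: H4 neuroglioblastoma cells stably carrying SNCA 5'UTR luciferase fusion; 0% = DMSO wells and 100% = positive control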
APP transl inh: inhibitors of APP translation via 5'UTR reporter, primary screen, APP 5'UTR luciferase, SH-SY5Y cells. SH-SY5Y APP 5'UTR-luciferase reporter, luminescence. inhibition, % at 2 µM. hit rate 0.82% among 190,000;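 active = inhibition above a set limit, derived from the sample mean plus 3 SD, cut at about 45% in these data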
IEC-6 tox: cytotoxicity in IEC-6 intestinal epithelial cells, primary screen, cytotoxicity control for KLF5 inhibitor project, cell-based, luminescence; IEC-6 cytotoxicity, luminescence viability; inhibition, % at 5 µM; hit rate 0.78% among 290,000;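 note: 0% = plate median of test compound wells and 100% = cytotoxic reference compound wells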
BaF3 parental: parental Ba/F3 cell viability inhibition, counter-screen for JAK2V617F inhibitor project, murine pro-B, CellTiter-Glo luminescence; inhibition, % at 5.6 µM; CellTiter-Glo ATP luminescence; hit rate 1.1% among 220,000;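 active = inhibition above a per-campaign cutoff, the mean inhibition of all tested compounds plus 3 SD, cut at about 27% in these data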;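 note: 0% = DMSO wells and 100% = JAK Inhibitor I control wells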
Ba/F3 V617F tox: reduced viability of JAK2V617F-dependent Ba/F3 cells, primary screen, JAK2V617F inhibitor project, cell-based, Ba/F3 EpoR-JAK2V617F, luminescence; ATP luminescence; inhibition, % at 5.6 µM; hit rate 1.1% among 220,000;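 active = inhibition above the campaign mean plus 3 SD over all tested compounds, cut at about 24% in these data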;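 note: cytokine-independent growth of Ba/F3 cells driven by EpoR plus mutant JAK2; 0% = DMSO-treated cells and 100% = JAK inhibitor I control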
KLF5 inh: KLF5 expression inhibitors, primary screen, DLD-1 cells, luminescence; hit rate 0.23% among 290,000; inhibition, % at 5 µM; AID 1700, 2009; DLD-1 KLF5 promoter-luciferase reporter;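 active = inhibition above a per-plate limit of that plate's mean compound inhibition plus 3 SD, cut at about 60% in these data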;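 note: 0% = DMSO wells and 100% = LY294002 at 200 µM; higher means less KLF5 promoter-driven luciferase light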
IEC-6 cytotox cf: cytotoxic compounds in IEC-6 epithelial cells, confirmation, cytotoxicity control, cell-based, luminescence; shares compounds with IEC-6 tox; IEC-6 rat intestinal epithelial viability; inhibition, % at 5 µM; hit rate 63% among 1,900; AID 1907, 2009;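 note: 0% = vehicle and 100% = reference cytotoxic drug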
* marks the source's active call; other numbers are inactive results; x = no result shown. The list is not random: actives were taken first. Their share in the collection is about 2.2%. Cut-off read from the data, not from the text of the source, unless noted: active = inhibition above about 22%; inactive = the rest.

SMILES | aSyn UTR inh | APP transl inh | IEC-6 tox | BaF3 parental | Ba/F3 V617F tox | KLF5 inh | IEC-6 cytotox cf
CCc1nc(C)cn1S(=O)(=O)c1ccc(Br)cc1 | 1 | x | 1 | x | x | -29 | x
CCOC(=O)c1cc2c(ccn2C)n1CC(=O)N(Cc1ccccc1)c1ccccc1 | 28 | -19 | 32* | 6 | 4 | -3 | 2
COc1ccccc1C(=O)Nc1ccc2c(c1)nc(CCNC(=O)c1ccccc1)n2C | -10 | x | 60* | 76* | 85* | 45 | 43*
CCOC(=O)c1c(C)[nH]c(C)c1S(=O)(=O)N1CCOCC1 | -4 | x | 5 | x | x | -1 | x
COc1ccc(C(=O)N/N=C/c2ccc(OC)c(COc3ccccc3)c2)cc1 | 9 | x | 0 | x | x | -41 | x
CCOC(=O)/C(=N\Nc1ccccc1)S(=O)(=O)c1ccccc1 | -6 | 10 | 6 | 7 | 1 | -17 | x
Cn1c2ccccc2c(=O)c2ccc(C#Cc3ccc(N)cc3)cc21 | -26 | x | 36* | x | x | -44 | 33*
CCOC(=O)/C(C#N)=N/Nc1c(C)n(C)n(-c2ccccc2)c1=O | -3 | 9 | -2 | 7 | 0 | -47 | x
O=C(Cc1cn2ccsc2n1)OCc1ccccc1 | x | -6 | 35* | -1 | -2 | -14 | 19
Cc1cc(NS(=O)(=O)c2ccc(NC(=S)NC(=O)c3ccccc3)cc2)no1 | 6 | -25 | 63* | 10 | 5 | -36 | 23*
COc1ccc2c(c1)C(C)=CC(C)(C)N2S(=O)(=O)c1ccc(Br)cc1 | -86 | 93* | 68* | 69* | 74* | 22 | 57*
O=C(Nc1ccc(N2CCOCC2)cc1)c1ccc([N+](=O)[O-])o1 | -103 | x | 79* | x | x | 10 | 25*
Cc1cnc(NC(=O)CSc2ccc(Cl)cc2)s1 | -11 | -13 | 3 | -1 | -2 | -15 | x
C=C(C)C(=O)Nc1cccnc1Oc1ccc(F)cc1F | 9 | x | -1 | 0 | -1 | -2 | x
COC(=O)CSC1=C(C#N)C(c2sccc2C)CC(=O)N1 (stereo unspecified) | 17 | -15 | -3 | 4 | -2 | -11 | x
CCOc1ccc(N(Cc2cc3ccc(C)cc3[nH]c2=O)S(=O)(=O)c2ccccc2)cc1 | -35 | x | 22* | x | x | 25 | -6
C/C(=N\Nc1ncnc2sc(C)c(C)c12)c1ccccn1 | 105* | x | 91* | x | x | 24 | 94*
Nc1ccc(N=Nc2ccccc2)c2cccnc12 | -57 | x | 33* | x | x | -30 | 34*
CCOC(=O)c1[nH]c(C)c(C(=O)Nc2ccc(C)cc2C)c1C | -28 | 70* | 51* | 52* | 59* | 38 | 48*
Brc1cc(Cc2nnc(-c3ccccc3)o2)c(Br)s1 | -3 | x | 7 | 3 | -5 | -20 | x
O=C(CCC1CCCCC1)NCCN1C2=NC[C@@H](Cc3ccccc3)N2C[C@H]1Cc1ccc(O)cc1 | 13 | -9 | 4 | 0 | 2 | -16 | x
CS(=O)(=O)NCc1ccc(C(=O)NC2CCCCC2)cc1 | 22 | -3 | 37* | 5 | 4 | -6 | 11
C/C(=N\NC(=O)c1ccc2c(c1)OCCO2)c1ccccc1 | 73* | x | 31* | 0 | 0 | -37 | 9
COc1ccc(NS(=O)(=O)c2cccc(NC(=O)c3ccc(Cl)nc3)c2)cc1 | -2 | 10 | 33* | 78* | 63* | 12 | 18
CCn1nc(C)c(CN2CCCCC2C(=O)Nc2ccc(Oc3cccnc3)cc2)c1C (stereo unspecified) | 13 | x | -6 | x | x | -23 | x
SMILES | aSyn UTR inh | APP transl inh | IEC-6 tox | BaF3 parental | Ba/F3 V617F tox | KLF5 inh | IEC-6 cytotox cf
COc1ccc2nc(NCc3ccccc3)[nH]c2c1 | -80 | -18 | 5 | 6 | 1 | -43 | x
COc1cc(C(=O)ON=C2C=C(C)C(=O)C(C)=C2)cc(OC)c1OC | -3 | 15 | 8 | 1 | 1 | -16 | x
CN(C(=O)c1ccccc1C(=O)OCC(=O)Nc1ccc(S(N)(=O)=O)cc1)c1ccccc1 | -17 | x | x | x | x | x | x
CC(C)(C)NC(=O)C(c1ccncc1)N(Cc1cccs1)C(=O)Cn1nnc(-c2ccc(F)cc2)n1 (stereo unspecified) | -19 | 5 | 12 | 3 | -1 | -3 | x
Cc1nc2ccc(NC(=O)c3cncc(Br)c3)cc2s1 | -87 | x | 88* | 60* | 80* | 39 | -4
CCCN(CCC)CCNC(=O)c1cc2c(-c3ccc(Cl)cc3)nn(C)c2s1 | 35 | x | 22* | x | x | -3 | 15
COC(=O)c1nn(-c2ccc3c(c2)OCO3)cc1O | -86 | -64 | 5 | 0 | 1 | -58 | x
COc1ccc(C(=O)C(CCC(CNC(C)(C)C)C(=O)c2ccc(OC)cc2)CNC(C)(C)C)cc1 (stereo unspecified) | 65* | 97* | 71* | 101* | 102* | -3 | 60*
CCc1ccc(S(=O)(=O)Nc2cc3c(cc2C)n(C)c(=O)n3C)cc1 | -92 | x | 48* | x | x | 40 | 40*
CCCCN(c1ccccc1)S(=O)(=O)c1cccc2cccnc12 | 16 | x | -5 | 1 | -6 | -18 | x
CCN(CC)c1ccc(/C=N/NC(=O)c2cnccn2)cc1 | -85 | 74* | 43* | 74* | 78* | 7 | 56*
CC(=O)/C(C#N)=C1\NC(=O)C(Cc2ccc(C)c(Cl)c2)S1 (stereo unspecified) | 36 | x | 72* | 4 | 2 | 21 | 48*
Cc1ccc(C(=O)O)cc1NC(=O)CSc1ncnc2sc3c(c12)CCC3 | -9 | x | 2 | -4 | -4 | -6 | x
CSc1ncc(Cl)c(C(=O)Nc2cccc3ccccc23)n1 | -21 | -8 | 4 | 2 | -1 | -4 | x
CC(C)(C)c1ccc(C(=O)NCCOc2ccccc2)cc1 | 22 | x | -8 | x | x | 28 | x
CCN1/C(=C/c2ccc3cccc(C)c3[n+]2CC)Sc2ccccc21 | -134 | 31 | 32* | 89* | 98* | 32 | 36*
COc1ccc(C2=NOC(C(=O)NCc3cccs3)C2)cc1 (stereo unspecified) | -46 | 2 | 22 | 3 | 0 | 11 | x
CCCOc1ccc(C(=O)NNC(=S)NC(=O)c2cccs2)cc1 | 54 | x | 39* | x | x | 28 | 50*
COC(=O)c1ccc(Nc2cc(C)nc3ccccc23)cc1 | 65* | x | 23* | 0 | 6 | 19 | 27*
O=C(COC(=O)CNS(=O)(=O)c1cccc(Br)c1)Nc1ccccc1Sc1ccccc1 | 6 | -4 | -4 | 1 | 1 | -26 | x
Cc1sc2ncnc(N/N=C/c3cccc(O)c3)c2c1C | -75 | -39 | 5 | 0 | 2 | -4 | x
CN=c1scc(-c2cccs2)n1/N=C/c1ccc(O)c(O)c1O | 0 | 21 | -5 | 2 | -2 | -139 | x
CC1CC(C)CN(CCCNC(=O)c2ccc3nc(N4CCCCC4)sc3c2)C1 (stereo unspecified) | -273 | x | 27* | x | x | -114 | 2
